# nsP2pro inh: blocks chikungunya virus nsP2 protease peptide cleavage | FRET peptide cleavage, nsP2pro, fluorescence 1 h | Potency, µM (titrated, usually from 24.9 µM), without a hit: at the highest dose activity change, negative = inhibition, usual class: inhibitors | Q8JUX6 | hit rate 1.1% among 31,000; further: nearly all actives have a fitted effect of over 60% in size
#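 Recombinant nsP2pro (150 nM) was preincubated with compound 15 min at room temperature in 10 mM Tris-HCl pH 8.0, 0.01% Tween 20. Peptide 2 FRET substrate (2.5 uM) was then added and fluorescence read after 1 h. Seven-point series, up to 25 uM.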
# nsP2 cell sec: secondary cell-based test for CHIKV nsP2 protease inhibitors; shares compounds with nsP2pro inh; cell-based CHIKV nsP2 protease reporter assay; Potency, µM (series often up to 51.1 µM), for the others: at the highest dose activity change, negative = inhibition, most hits filed as inhibitors; hit rate 10% among 450; further: nearly all actives have a fitted effect of over 70% in size
# NSP2 full ctr: full-length CHIKV NSP2 protease inhibition, selectivity; shares compounds with nsP2pro inh; hit rate 39% among 410; Full-length CHIKV NSP2 protease enzymatic counterscreen; Potency, µM (top dose mostly 50.7 µM), for the others: top-dose activity change, negative = inhibition, actives largely listed as inhibitors; AID 1964101; further: nearly all actives have a fitted effect of over 65% in size
# Furin counter: selectivity counter-screen for CHIKV nsP2 protease inhibitors: human furin. shares compounds with nsP2pro inh. Recombinant human furin enzymatic counterscreen, fluorogenic substrate. hit rate 6% among 410. Potency, µM (series often up to 50.6 µM), for inactives: at the highest dose activity change, negative = inhibition, usual class: inhibitors. AID 1964102
# nsP2 NS23 pep: selectivity test for CHIKV nsP2 protease inhibitors: endogenous NS2/3 peptide | shares compounds with nsP2pro inh | Purified CHIKV nsP2 protease, endogenous NS2/3 peptide cleavage | Potency, µM (doses to about 51 µM), without a hit: top-dose activity change, negative = inhibition, hits mostly inhibitors | hit rate 34% among 410; further: nearly all actives have a fitted effect of over 55% in size
# Papain counter: inhibits papain in a CHIKV nsP2 protease selectivity counterscreen | shares compounds with nsP2pro inh | purified papain protease activity, enzymatic inhibition | Potency, µM (titrated, usually from 51 µM), for the others: top-dose activity change, negative = inhibition, hits mostly inhibitors | hit rate 5% among 410
# nsP2pro confirm: CHIKV nsP2 protease inhibition, confirmatory qHTS. shares compounds with nsP2pro inh. CHIKV nsP2 protease enzymatic activity, qHTS. Potency, µM (titrated, usually from 25.5 µM), without a hit: at the top dose activity change, negative = inhibition, actives largely listed as inhibitors. hit rate 43% among 410; further: nearly all actives have a fitted effect of over 75% in size
# HCV NS3 counter: HCV NS3/4A protease inhibition, counterscreen; shares compounds with nsP2pro inh; HCV NS3/4A protease biochemical counterscreen; hit rate 20% among 410; AID 1964106; Potency, µM (top dose mostly 50.9 µM), most hits filed as inhibitors; further: nearly all actives have a fitted effect of over 55% in size
# * hit, by the source's call; i = inactive; u = inconclusive; ! = not confirmed by another sample; [ ] = remark or other dose. Only a selection was taken, and hits are over-represented in it overall. The call rests on the fitted dose curve. On the % scale 0 is the no-effect control and ±100 the full control effect; potency means the concentration at half of the fitted maximal effect.
SMILES,nsP2pro inh,others
O=C(Nc1ccccc1)N[C@H]1CO[C@H]2[C@@H]1OC[C@@H]2Nc1nccc(-c2cccs2)n1,50.0%[39.2 µM],
O=C1OC(/C=C/c2ccccc2)=NC/1=C\c1cccnc1,7.8%,
CC(C)/C=C1\NC(=O)C(C(C)C)n2c1nc1c(c2=O)C=CC=CO1 (centres undefined),-21.7%,
O=C(Nc1nc2c(s1)CCCCCC2)Nc1ccc(F)cc1F,-12.9%,
COc1cc2oc(-c3ccc(O)cc3O)cc2c(OC)c1CC=C(C)C,7.2%,
Cc1cc(C)nc(NC(=S)N2CCN(c3cccc(OC(F)F)c3)CC2)c1,3.0%,
Clc1ccccc1CSc1nnc(C2CCNCC2)o1,12.3%,
COc1cccc(-c2nc(-c3cccc(C(=O)O)c3)no2)c1,i,
COc1ccc(-c2nc(-c3ccccc3)c(NCc3ccccc3)o2)cc1,7.2%[5.1 µM],
C=C(CCO[C@@H]1O[C@H](CO)[C@@H](O)[C@H](O)[C@H]1O)C(=O)O,u,nsP2 cell sec=-5.0%;NSP2 full ctr=-4.4%;Furin counter=6.1%;nsP2 NS23 pep=0.0%;Papain counter=-1.5%;nsP2pro confirm=1.5%;HCV NS3 counter=i
Cc1cc(C)nc(NC(=C(C#N)C#N)N2CCN(c3cccc(C(F)(F)F)c3)CC2)c1,-11.8%,
CC(C)C(=O)OC[C@H]1O[C@H](O[C@H]2O[C@H](CO)[C@@H](O)[C@H](O)[C@H]2O)[C@H](O)[C@@H](O)[C@@H]1O,-6.8%[10 µM],
CC(=O)N1CCN(C(=S)Nc2cc(C)ccn2)CC1,-5.7%,
Cc1ccc(OCC(=O)N2CCN(CCc3ccncc3)CC2)cc1,-27.3%,
O=C(Nc1ncc(Cc2ccc(C(F)(F)F)cc2)s1)c1ccco1,-14.8%,
C/C(=C(\CCOP(=O)(O)O)SC(=O)c1ccccc1)N(C=O)Cc1cnc(C)nc1N,-8.4%[2.68 µM],
O=C([C@@H]1CNC[C@H](C(=O)N2CCN(c3nccs3)CC2)C1)N1CCCC1,i,
CC(=O)Nc1sc2c(c1Br)CCNC2,i,
OC[C@H]1O[C@H](OC[C@H]2O[C@H](O[C@]3(CO)O[C@H](CO)[C@@H](O)[C@@H]3O)[C@H](O)[C@@H](O)[C@@H]2O)[C@H](O)[C@@H](O)[C@H]1O,-17.8%,
CS(=O)(=O)c1ccccc1N1CCN(c2nc3c(c(=O)[nH]2)CSCC3)CC1,-20.6%,
Cc1ccc(Cl)cc1N1CCN(CCNC(=O)Nc2ccc(Cl)cc2)CC1,-12.6%,
C=C1C[C@]23C[C@@]1(O)CC[C@H]2[C@@]12C=C[C@H](O)[C@@](C)(C(=O)O1)[C@H]2[C@@H]3C(=O)O,-11.6%,
O=C(Nc1cncc(Cc2ccccc2)c1)c1ccc(-c2cccc([N+](=O)[O-])c2)o1,-11.9%,
Cc1cc(=O)[nH]c2nnc(SCc3ccc(Cl)cc3Cl)n12,-14.9%,
COc1ccc(CNC(=O)C2CN(S(=O)(=O)C3CC3)CC23CCCCC3)cc1 (centres undefined),-1.8%,
SMILES,nsP2pro inh,others
Cc1cc(C)c(OP(=O)(OCc2c(-c3ccccc3)no[n+]2[O-])Oc2c(C)cc(C)cc2C)c(C)c1,-6.2%,
Cc1cc(C)nc(NC(=S)N2CCN(c3cccc(C(=O)O)c3)CC2)c1,-18.4%,
CCC(=C(CC)c1ccc(OP(=O)(O)O)cc1)c1ccc(OP(=O)(O)O)cc1,3.4%[0.199 µM],
CCc1nc2c(c(-c3ccc(O)cc3)n1)CN(Cc1ccc(NC(C)=O)cc1)CC2,-28.2%,
Cn1cc(OCC(O)CNC(C)(C)C)c2ccccc2c1=O (centres undefined),-5.3%,
Cc1c(-c2cnccn2)ssc1=S,4.95µM*!,nsP2 cell sec=u;NSP2 full ctr=13µM*;Furin counter=-13.3%;nsP2 NS23 pep=9.19µM*;Papain counter=-23.3%;nsP2pro confirm=4µM*;HCV NS3 counter=i
Cc1ccccc1C(=O)N1CCc2cc(-c3ccnc(NC(=O)Cc4ccccc4)n3)ccc21,i,
Cc1cc(Nc2ccccc2C(=O)O)ccc1Cl,3.51µM*,nsP2 cell sec=-5.3%;NSP2 full ctr=13µM*;Furin counter=-10.3%;nsP2 NS23 pep=u;Papain counter=u;nsP2pro confirm=2µM*;HCV NS3 counter=i
CCCCCC(O)/C=C/C1C(O)CC(=O)C1C/C=C/CCCC(=O)O (centres undefined),-11.0%,
O=C(c1cc(-c2ccco2)[nH]n1)N1CCSC(c2cc(F)ccc2F)CC1 (centres undefined),3.16µM*,nsP2 cell sec=5.7%;NSP2 full ctr=5.8µM*;Furin counter=-9.0%;nsP2 NS23 pep=u;Papain counter=-19.3%;nsP2pro confirm=8.96µM*;HCV NS3 counter=16.3µM*
CC1CCC(C(=O)Nc2ccc([S+](=O)([O-])Nc3nccs3)cc2)CC1 (centres undefined),-2.7%,
Cc1ccc(OCCn2c(CCNC(=O)c3ccsc3)nc3ccccc32)cc1,3.4%,
COCCCNC(=O)c1ccc2nnc(Cc3ccc(Cl)cc3)n2c1,1.4%[39.2 µM],
Cn1cc(Cl)c(C2N=C(Nc3nc4ccccc4o3)NC3=C2C(=O)CCC3)n1 (centres undefined),i,
COc1ccc(CN2C3CC2CN(c2ccc(-c4cc(OCC(C)(C)O)cn5ncc(C#N)c45)cn2)C3)cn1,-12.6%,
COc1ccc2nc(-c3ccc(Cl)cc3)sc2c1,4.3%,
CO/N=C(/C(=O)N[C@@H]1C(=O)N2C(C(=O)O)=C(CSC(=O)c3ccco3)CS[C@H]12)c1csc(N)n1,11.1µM*!,nsP2 cell sec=-7.9%;NSP2 full ctr=-5.0%;Furin counter=-5.2%;nsP2 NS23 pep=9.2%;Papain counter=u;nsP2pro confirm=-9.6%;HCV NS3 counter=i
CCCCCC[C@@H](O)C/C=C\CCCCCCCC(=O)O,-13.8%,
COc1ccccc1-c1ncc(C)c(NCc2ccc(-c3cccnc3)cc2)n1,i,
CCCCCCCCCCCCCCCCCCCC(=O)O,u,nsP2 cell sec=-23.1%;NSP2 full ctr=4.11µM*;Furin counter=-5.0%;nsP2 NS23 pep=-19.0%;Papain counter=20.6µM*;nsP2pro confirm=2.83µM*;HCV NS3 counter=i
CCN1Cc2ccccc2N(CC(O)Cc2ccccc2)CCC1=O (centres undefined),-16.6%,
